DT40 TDP1 CPT = qHTS for Inhibitors of human tyrosyl-DNA phosphodiesterase 1 (TDP1): qHTS in cells in presence of CPT; Potency, µM (series often up to 46.2 µM), for the others: top-dose activity change, negative = growth inhibition, hits mostly inhibitors; hit rate 12% among 420,000; AID 686979, 2013; chicken DT40 Tdp1-/-;hTDP1 cells + 20 nM CPT, ATP luminescence, 48 h; also: potency is read from the fitted curve at half-maximal effect; nearly all actives have a fitted effect of over 55% in size
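Chicken DT40 Tdp1-/- cells complemented with human TDP1, 400 cells/well, exposed to compounds plus 20 nM camptothecin for at least 48 h at 37 C; viability read as ATP content by CellTiter-Glo luminescence.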
HT1080 IDH1KD tx = qHTS for induction of synthetic lethality in tumor cells producing 2HG: qHTS for the HT-1080-IDH1KD cell line | HT-1080 IDH1 knockdown viability, ATP luminescence, 48 h | Potency, µM (series often up to 46.1 µM), for the others: at the highest dose activity, negative = toxicity, actives largely listed as cytotoxic | AID 686971, 2013 | hit rate 2% among 360,000;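 also: potency is read from the fitted curve at half-maximal effect; 0% = DMSO wells and -100% = cell-free medium wells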
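CellTiter-Glo luminescence after 48 h compound exposure at 37 degrees C of IDH1-knockdown HT-1080 cells in 5% FBS RPMI. %Activity scaled between DMSO wells and cell-free media wells, with curves fitted and assigned curve classes.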
TDP1 cell noCPT = qHTS for Inhibitors of human tyrosyl-DNA phosphodiesterase 1 (TDP1): qHTS in cells in absence of CPT. hit rate 15% among 420,000. AID 686978, 2013. DT40 Tdp1-/- hTDP1 cells, no CPT, ATP luminescence, 48 h. Potency, µM (highest dose often 46.2 µM), inactives show top-dose activity change, negative = growth inhibition, most hits filed as inhibitors; also: potency is read from the fitted curve at half-maximal effect; nearly all actives have a fitted effect of over 55% in size
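DT40 Tdp1-/-;hTDP1 cells, no CPT (DMSO vehicle only), 400 cells/well; compounds pin-transferred; ≥48 hr, 37 °C; CellTiter-Glo 30 min RT dark, luminescence read.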
HT1080NT lethal = qHTS for induction of synthetic lethality in tumor cells producing 2HG: qHTS for the HT-1080-NT fibrosarcoma cell line | AID 686970, 2013 | Potency, µM (doses to about 46.1 µM), without a hit: at the top dose activity, negative = less viability, usual class: cytotoxic | HT-1080-NT fibrosarcoma viability, CellTiter-Glo ATP luminescence, 48 h | hit rate 1.6% among 360,000;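 also: NT is the 2HG producing partner of a matched IDH1 knockdown line; potency is read from the fitted curve at half-maximal effect; 0% = DMSO-treated cells and -100% = media-only wells without cells; nearly all actives have a fitted effect of over 55% in size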
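HT-1080-NT; 750 cells/well; 5% FBS RPMI; 48 h compound, 37 degrees C; CellTiter-Glo luminescence; curve fitting and curve-class assignment.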
IL1B secr inh = qHTS for Inhibitors of Inflammasome Signaling: IL-1-beta AlphaLISA Primary Screen. THP-1 LPS/ATP IL-1B secretion, AlphaLISA, 16 h; active compounds read low. activity change, % at 57.5 µM. hit rate 4.7% among 360,000; in the data active = activity change below about -50%; inconclusive = mostly about -30% to -49%
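THP-1 cells pretreated 1 hr with compounds (up to 57.5 uM final), then stimulated with LPS (250 ng/mL final) plus ATP (1.25 mM final); secreted IL-1B measured by AlphaLISA after 16 hr, decreased signal indicating inhibition.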
Starred values were filed as active, the others as inactive; ? = inconclusive; · = no result given; [ ] = remark or other dose. In the library only some 19% were active in any assay of this set; here they are far more common. Unless noted, calls follow the shape of the dose curve; as a rule, active = well fitted curve in the direction sought with a large enough effect; inconclusive = small, poorly fitted or top-dose-only effect, or another doubt; inactive = no such curve, though single readings can be large; an effect the other way counts as inactive or inconclusive. Unless noted, % is scaled to controls: 0 for no effect and ±100 for the full control effect.

SMILES | DT40 TDP1 CPT | HT1080 IDH1KD tx | TDP1 cell noCPT | HT1080NT lethal | IL1B secr inh
O=C(CSc1nnc(COc2ccccc2)n1-c1ccccc1)c1cccs1 | 18µM* | -25% | 21µM* | ? | ?
COc1ccc(OC)c(CCNC(=O)c2ccc(CS(=O)Cc3cccc(Cl)c3)o2)c1 (centres undefined) | 23µM* | -8% | 21µM* | -20% | -7
O=C1[C@@H]2[C@@H]3C[C@@H]([C@H]4ON=C(c5ccc(Cl)cc5Cl)[C@@H]34)[C@@H]2C(=O)N1C1CCCCC1 | ? | -21% | ? | -23% | -55*
CCN(CC)S(=O)(=O)c1ccc(N2CCOCC2)c(NC(=O)c2ccc(NC(C)=O)cc2)c1 | -26% | -2% | 19% | 0% | ?
CC(=O)Nc1ccc(Sc2ccccc2C(=O)O)cn1 | 4% | -1% | 16% | 0% | 13
COc1ccc(NC(=O)CNCc2cccs2)c(OC)c1 | -3% | 5% | -11% | 6% | -16
O=C(COc1c(Br)cc(Br)c2cccnc12)Nc1ccccc1F | ? | 4% | 18µM* | -7% | 15
CC(C)[C@H](NC(=O)OC(C)(C)C)c1nnc(S(=O)(=O)Cc2c(F)cccc2Cl)o1 | 1.2µM* | 4µM* | 1.6µM* | 6.3µM* | ?
CCCCn1c(N)c(N(CCOC)C(=O)CCS(=O)(=O)c2ccc(C)cc2)c(=O)[nH]c1=O | -1% | 0% | -4% | -2% | -26
Cc1cc(NCCCN2CCOCC2)n2nc(C)c(-c3ccc(F)cc3)c2n1 | ? | ? | 16µM* | ? | -57*
CSc1ncnc2c1ncn2CCCN(C)Cc1ccco1 | 6% | 1% | -1% | -1% | 7
O=C(CCS(=O)(=O)c1ccccc1)Nc1nc2ccc(F)cc2s1 | 12µM* | -10% | 13µM* | -15% | 7
COc1ccc(C(=O)C2CCCN(Cc3cccn3-c3ccccn3)C2)cc1F (centres undefined) | 16µM* | ? | 15µM* | -15% | -52*
C[C@@H]1CN([C@@H](C)CO)C(=O)CCCn2nncc2CO[C@H]1CN(C)C(=O)c1ccncc1 | 2% | 6% | -3% | 3% | 13
c1ccc2c(c1)CCc1c-2nc2ccccc2c1N1CCOCC1 | 12µM* | -20% | ? | 0% | -20
COc1ccc(C(=O)NC(=S)Nc2cccc(Cl)c2N2CCOCC2)cc1[N+](=O)[O-] | ? | -6% | ? | 7% | 10
CC1CCN(C(=O)c2ccc(NS(=O)(=O)c3ccccc3)cc2)CC1 | -4% | 0% | -8% | 4% | 6
Cc1ccc(S(=O)(=O)NCC(=O)N(c2ccccc2)C(C(=O)NCc2ccccc2)c2ccco2)cc1 (centres undefined) | ? | -4% | 18µM* | -2% | ?
CCc1ccccc1NS(=O)(=O)c1ccc(NC(=O)N2CCCC2)cc1 | -20% | · | ? | · | ·
CC(C)C[C@H]1COc2cccc(N3CCSCC3)c2S(=O)(=O)N1 | -24% | 1% | ? | 8% | 33
COc1ccc(-c2cn(CCc3c[nH]c4ccccc34)nn2)cc1 | 11µM* | ? | 10µM* | ? | -18
Cc1cc(C)nc(SCC(=O)N/N=C\C(Br)=C\c2ccccc2)n1 | 6.5µM* | ? | 15µM* | -6% | -13
CC(C)CNS(=O)(=O)c1cc(C(=O)OCC(=O)c2ccc3c(c2)OCCO3)c(Cl)cc1Cl | -21% | -14% | ? | -23% | -240*
CCOc1ccc(NC(=S)N2CCC(C(=O)c3ccc(OC)cc3)CC2)cc1 | 16µM* | -3% | 18µM* | 0% | -7
COCCCN(C(=O)Nc1ccccc1)C(C)c1ccncc1 (centres undefined) | 7% | 6% | 1% | 1% | 28
OC1CCN(Cc2ccc3c(c2)CN(Cc2ccc(Oc4ncccn4)cc2)CCO3)CC1 | 1% | · | -8% | · | ·
CC(/C=C1\SC(=O)N(CC(=O)Nc2ccc(O)cc2)C1=O)=C\c1ccccc1 | -24% | -2% | -24% | 2% | -76*
